Common to all, as to experiment: NCI-60 one-dose screen, 48 h (100 = growth as untreated, 0 = no growth, -100 = all killed)
Common to all, as to conditions: 10 µM unless noted

Experiment [1] concerns SK-MEL-2 melanoma.
Experiment [2] has as its system EKVX NSCLC.
Experiment [3] relates to SN12C renal.
Experiment [4] deals with UO-31 renal.
Experiment [5] relates to TK-10 renal.
Experiment [6] relates to ACHN renal.
Experiment [7] deals with A498 renal.
Experiment [8] deals with CCRF-CEM leukemia.
The test system of experiment [9] is MOLT-4 leukemia.
Experiment [10] deals with CAKI-1 renal.

Values joined by “and” are separate entries in the source; they are usually repeats but may differ in a detail not shown here. Equal values may be shown once. Compounds without any hit were thinned out: in the full panel of roughly 83,000, 20% have a hit.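 Plates (96-well) were seeded with cells, treated with compound at one concentration, and incubated for 48 hours before percent growth was determined.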 Active and inactive are the calls of the source. Rule for the calls: active = growth percent below 10; inactive = the rest.

On to `O=C(N=C1C(=O)C2(CCCCC2)C2(N=C(c3ccccc3)OC2=O)C12CCCCC2)c1ccccc1` (stereo not drawn), for which the growth in experiment [1] is 76% (inactive); in experiment [2], 70.5% (inactive); in [3], 77.8% (inactive); in [4], 58.5% (inactive); in [5] it was 86.2% (inactive); in experiment [6] it was 80.5% (inactive). Moreover, the growth is 98.2% (inactive) in experiment [7], 37.4% (inactive) in [8] and 50.5% (inactive) in [9].
In the case of `Clc1ccc(/C=C/c2ccc3ccccc3n2)cc1`, the growth in [1] is 10.7% (inactive) and 89.2% (inactive); in [2], 57.6% (inactive) and 58.7% (inactive) and 66.2% (inactive); in experiment [3] it was 43.8% (inactive) and 97.7% (inactive) and 85.7% (inactive); in [4] it was 69.7% (inactive) and 68.4% (inactive) and 58.1% (inactive); in experiment [5], 15.3% (inactive) and 132% (inactive) and 86.7% (inactive); in experiment [10] it was 47.7% (inactive) and 68% (inactive) and 84.7% (inactive). The growth in experiment [7] was 61% (inactive) and 135% (inactive) and 114% (inactive); in experiment [8] it was 8.05% (active) and 97.1% (inactive) and 89.3% (inactive); in [9], 30.9% (inactive) and 41.9% (inactive) and 76% (inactive).
Consider `CN(C=O)c1ccccc1`, for which the growth was 103% (inactive) in experiment [1]; 86.6% (inactive) in experiment [2]; 93.3% (inactive) in [3]; 65.5% (inactive) in experiment [4]; 121% (inactive) in experiment [5]; 92% (inactive) in experiment [6]. Also, the results for the growth in experiment [7], in experiment [8] and in experiment [9] were 98% (inactive), 95.7% (inactive) and 97.5% (inactive), respectively.
`COC(=O)c1nc(=S)[nH]c(C(=O)OC)c1C(=O)c1ccccc1`: the growth was 104% (inactive) in experiment [1]; 107% (inactive) in [2]; 99.2% (inactive) in [3]; 85.3% (inactive) in experiment [4]; 113% (inactive) in experiment [5]; 87% (inactive) in experiment [10]. Also, the growth is 114% (inactive) in experiment [7], 103% (inactive) in experiment [8] and 112% (inactive) in experiment [9].
On to `CC(=O)c1cccc(OC(=O)c2ccccc2)c1`, for which the growth in [1] is 88.9% (inactive); in [2], 110% (inactive); in [3], 91.2% (inactive); in [4], 103% (inactive); in experiment [5], 106% (inactive); in experiment [10], 91.1% (inactive). For the same molecule, the values for the growth in experiment [7], in [8] and in experiment [9] were 107% (inactive), 97.8% (inactive) and 84.7% (inactive), respectively.
`CCc1ccc(OC(=O)CCl)cc1`: the growth was 99.9% (inactive) in [1]; 98.6% (inactive) in experiment [2]; 106% (inactive) in [3]; 88.6% (inactive) in experiment [4]; 101% (inactive) in [5]; 102% (inactive) in experiment [6]. The growth in experiment [7] was 88.3% (inactive); in [8], 104% (inactive); in experiment [9], 102% (inactive).
In the case of `O=C(O)C1CSCN1` (stereo not drawn), the growth in experiment [1] was 110% (inactive) and 84.4% (inactive); in [2] it was 102% (inactive) and 101% (inactive); in experiment [3], 100% (inactive); in experiment [4], 81.3% (inactive) and 88.6% (inactive); in [5] it was 103% (inactive) and 109% (inactive); in experiment [6], 101% (inactive) and 97.9% (inactive). The growth is 113% (inactive) and 103% (inactive) in experiment [7]; 100% (inactive) and 121% (inactive) in [8]; 75.9% (inactive) and 106% (inactive) in [9].
In the case of `O=[N+]([O-])c1ccc(N/N=C/C2CCCCCC2)c([N+](=O)[O-])c1`, the growth in experiment [1] was 105% (inactive); in experiment [2] it was 84.9% (inactive); in [3], 92% (inactive); in [4] it was 61.2% (inactive); in [5] it was 118% (inactive); in [6] it was 70.4% (inactive). The growth in [7] was 62.7% (inactive); in experiment [8] it was 51.6% (inactive); in experiment [9], 77.3% (inactive).
As to `Cc1nc2c(=O)[nH]c(=S)[nH]c2[nH]c1=O`, the growth in [1] is 102% (inactive) and 114% (inactive); in experiment [2] it was 102% (inactive) and 109% (inactive); in experiment [3], 102% (inactive) and 97.1% (inactive); in [4], 93.8% (inactive) and 87.3% (inactive); in experiment [5], 106% (inactive) and 119% (inactive); in experiment [6] it was 103% (inactive) and 97.6% (inactive). Besides, the growth in [7] was 97.5% (inactive) and 97.3% (inactive); in [8] it was 101% (inactive) and 104% (inactive); in experiment [9], 100% (inactive) and 103% (inactive).
On to `CCNCc1ccccc1`, for which the growth in experiment [1] was 111% (inactive); in [2], 111% (inactive); in experiment [3] it was 104% (inactive); in experiment [4], 86.7% (inactive); in [5], 100% (inactive); in [6], 110% (inactive). The results for the growth in [7], in experiment [8] and in experiment [9] were 97.4% (inactive), 121% (inactive) and 103% (inactive), respectively.
With `COc1ccc(COC=O)cc1`, the growth is 108% (inactive) in experiment [1]; 109% (inactive) in experiment [2]; 101% (inactive) in [3]; 92.5% (inactive) in [4]; 103% (inactive) in experiment [5]; 110% (inactive) in experiment [6]. In addition, the growth is 105% (inactive) in [7], 103% (inactive) in experiment [8] and 102% (inactive) in experiment [9].
As to `COC(=O)c1nc(N)nc(C(=O)OC)c1C(=O)c1cccc2ccccc12`, the growth in experiment [1] was 106% (inactive); in [2] it was 103% (inactive); in [3], 99.5% (inactive); in experiment [4], 89.7% (inactive); in [5], 97.5% (inactive); in experiment [10], 96.3% (inactive). Further, the figures for the growth in [7], in experiment [8] and in [9] were 105% (inactive), 101% (inactive) and 112% (inactive), respectively.

The values above are taken from PubChem BioAssay (NCI).
